# Source: PubChem BioAssay (The Scripps Research Institute Molecular Screening Center)
# Compounds with a hit are over-represented: about 1.9% of the library has one in this group of screens.
# HTR5A ag: HTR5A agonism, opioid heterodimer counter-screen | HTR5A agonist assay, luminescence, cell-based | activation, % at 9.3 µM | actives 0.61% (n = 340,000); in the data active = activation mostly above about 9.5%, no sharp cut-off; inactive = mostly below about 7.6%;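 also: 0% = cells with vehicle only and 100% = reference agonist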
# OPRM1-OPRD1 inv: mu-delta opioid heterodimer inverse agonism; P35372+P41143; cell-based MOR-DOR heterodimer luminescence; inhibition, % at 9.3 µM; actives 0.21% (n = 340,000); AID 504357; in the data active = inhibition above about 22%, passing the limit was not always enough;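 also: 0% = cells with DMSO and 100% = wells without cells with DMSO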
# Target sequence (P35372 whole entry, looked up): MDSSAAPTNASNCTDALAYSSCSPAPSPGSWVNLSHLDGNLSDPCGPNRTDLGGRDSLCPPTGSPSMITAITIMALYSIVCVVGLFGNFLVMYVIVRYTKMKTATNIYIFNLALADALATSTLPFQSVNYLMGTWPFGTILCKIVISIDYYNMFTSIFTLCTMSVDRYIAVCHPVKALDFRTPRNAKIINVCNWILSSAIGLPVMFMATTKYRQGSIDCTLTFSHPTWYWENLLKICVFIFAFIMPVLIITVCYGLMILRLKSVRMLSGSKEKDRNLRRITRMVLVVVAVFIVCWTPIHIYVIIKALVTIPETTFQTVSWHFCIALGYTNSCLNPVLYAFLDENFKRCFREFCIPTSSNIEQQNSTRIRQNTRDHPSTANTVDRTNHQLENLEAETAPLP
# Target sequence (P41143 whole entry, looked up): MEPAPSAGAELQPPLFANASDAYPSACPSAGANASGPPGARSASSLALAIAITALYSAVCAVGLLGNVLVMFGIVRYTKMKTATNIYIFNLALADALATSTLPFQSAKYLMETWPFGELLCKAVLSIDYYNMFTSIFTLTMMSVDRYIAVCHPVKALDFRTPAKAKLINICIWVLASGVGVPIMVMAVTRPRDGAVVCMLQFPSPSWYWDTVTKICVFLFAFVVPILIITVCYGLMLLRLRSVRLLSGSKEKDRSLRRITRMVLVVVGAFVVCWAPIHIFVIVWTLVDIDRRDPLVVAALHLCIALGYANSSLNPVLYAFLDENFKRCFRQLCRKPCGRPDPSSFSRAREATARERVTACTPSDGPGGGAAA
# MOR-DOR ag: agonists of human mu-delta opioid receptor heterodimerization; actives 0.3% (n = 340,000); cells, OPRM1-OPRD1 heterodimerization, luminescence; activation, % at 9.3 µM; in the data active = activation above about 18%;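 also: 0% = vehicle-treated cells and 100% = reference agonist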
# HTR5A inv ctr: counter-screen for OPRM1-OPRD1 inverse agonists: human HTR5A inverse agonism | P47898 | HTR5A cell line, luminescence | inhibition, % at 9.3 µM | actives 0.083% (n = 340,000); in the data active = inhibition mostly above about 23%, no sharp cut-off; inactive = mostly below about 18%;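 also: 0% = cells with DMSO and 100% = no-cell wells with DMSO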
# MsrA inh: bovine MsrA inhibition; inhibition, % at 15.5 µM; purified bovine MsrA, absorbance read-out; actives 0.75% (n = 360,000); AID 651718; in the data active = inhibition above about 4.5%;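 also: 0% = vehicle wells with enzyme and 100% = reference inhibitor wells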
# bovine MsrA act: activates bovine MsrA enzyme; activation, % at 10.6 µM; purified bovine MsrA, absorbance read-out; actives 0.3% (n = 360,000); in the data active = activation above about 7.5%;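 also: 0% = vehicle and 100% = reference activator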
# * marks the source's active call; other numbers are inactive results; . = no result shown.
SMILES,HTR5A ag,OPRM1-OPRD1 inv,MOR-DOR ag,HTR5A inv ctr,MsrA inh,bovine MsrA act
COc1cc(C(=O)O)cc(Br)c1OC1CCCC1,11*,3,-1,-3,2,-14
CC(=O)c1ccc(N=C2C(=O)Nc3ccccc32)cc1,-2,53*,-11,9,1,-8
COc1cc(NC(=O)c2ccccc2)ccc1NC(=O)c1cc2ccccc2o1,-4,-28,6,13,0,-2
O=C(Nc1ccc(O)cc1)c1cc2ccccc2c(=O)s1,-1,-4,1,-15,4.7*,1
CCCCn1c(CCC(=O)O)nc2cc(S(=O)(=O)N3CCCC3)ccc21,8.3*,9,-2,-30,0,-13
CCOC(=O)c1ccccc1NC(=O)CN(c1ccccc1OC)S(C)(=O)=O,-5,-3,1,13,-1,-2
COc1ccc(C2C3=C(CC(c4ccco4)CC3=O)Nc3ccccc3N2C(C)=O)cc1 (stereo not given),2,16,-4,0,5.3*,-4
Cc1cc(C)c(C#N)c(SCC(O)CS(=O)(=O)Cc2ccccc2)n1 (stereo not given),12*,-1,0,-5,0,-13
COc1cc(CN2CCN(c3ncc(Cc4ccccc4)cn3)CC2)cc(OC)c1,.,.,.,.,1,.
CS(=O)(=O)c1ccc(C(=O)Nc2nc(-c3ccco3)c(-c3ccco3)s2)cc1,45*,-7,1,-109,2,-10
NC1(N2SC(S)=C3CCCC=C32)CCCCC1,.,.,.,.,-1,.
Cc1cccc(C)c1NC(=O)C(c1ccc(C#N)cc1)n1c(=O)c(-c2ccccc2)nc2ccccc21 (stereo not given),.,.,.,.,1,.
N#C/C(=C\c1ccc[nH]1)C(=O)Nc1ccccc1F,-3,17,-3,-10,3,-6
CC(C)c1[nH]nc2c1C(c1ccccc1)N(c1ccccc1)C2=O (stereo not given),.,.,.,.,0,.
COC(=O)c1ccc(NC(=O)COc2ccc(C3C(C#N)=C(N)Oc4c3ccc3ccccc43)cc2OC)cc1 (stereo not given),14*,-6,1,-31,2,-6
O=C(C(=O)N1CCC(CNC(=O)c2ccccc2F)CC1)c1cc2ccccc2o1,.,.,.,.,1,.
CCn1cc(Cl)c(C(=O)N2N=C(c3ccc4ccccc4c3)CC2c2ccccc2O)n1 (stereo not given),12*,-24,5,-43,1,-5
Cc1sc2nc(CN3CCN(c4ccc(O)cc4)CC3)[nH]c(=O)c2c1C,12*,5,-1,-39,0,-6
COc1ccc(C)c2sc(N(CCCN(C)C)C(=O)c3ccc(S(=O)(=O)N4CCc5ccccc5C4)cc3)nc12,21*,-148,30*,-18,-1,-1
O=C(OCC(=O)N1CCc2ccccc21)c1n[nH]c(=O)c2ccccc12,13*,14,-3,-66,-1,-6
CCCCOCC1CN(CCCC)S(=O)(=O)c2c(cccc2Sc2ccc(SC)cc2)O1 (stereo not given),.,.,.,.,1,.
COc1ccccc1/C=N/NC(=O)c1ccc2c(c1)OCO2,1,6,-1,-3,2,5
COCCNC(=O)C1CCCN(C(=O)Cc2ccc(F)cc2)CC1 (stereo not given),.,.,.,.,-1,0
Cc1[nH]c2ccccc2c1/C=N/NC(=O)CNC(=O)c1ccco1,.,.,.,.,0,-4
CC1CC(=O)c2c(cc3c(-c4c(O)cc(O)c5c(O)c6c(cc45)OC(C)CC6=O)c(O)cc(O)c3c2O)O1 (stereo not given),17*,-412,82*,13,.,-3
SMILES,HTR5A ag,OPRM1-OPRD1 inv,MOR-DOR ag,HTR5A inv ctr,MsrA inh,bovine MsrA act
CSc1cccc(N=C2C(=O)Nc3ccccc32)c1,-4,52*,-11,16,-1,-2
O=C(N/N=C/c1ccc([N+](=O)[O-])o1)c1cc2ccccc2o1,-1,-31,6,4,2,0
Cc1sc(NC(=O)/C=C/c2ccc3c(c2)OCO3)nc1-c1ccccc1,1,-13,2,-1,0,0
Cc1ccc(/C=N/Nc2ccc(Cl)nn2)cc1,2,13,-3,-4,1,2
C=CCc1cccc2cc(C(=O)Nc3ccccc3C(=O)O)c(=O)oc12,.,.,.,.,4.9*,-3
COc1ccccc1C(=O)N(Cc1ccccc1)c1ccc(C)cc1,-1,-3,1,5,-1,-1
Cc1ccsc1/C=N/NC(=O)c1ccc2c(c1)OCCO2,3,12,-2,-13,4,-5
N=C(N)N=Nc1c(O)[nH]c2ccc(Br)cc12,-5,10,-1,12,4.6*,-1
COc1ccc(OC)c(/C=N\NC(=O)c2ccc(-c3ccccc3)cc2)c1,2,-10,3,-6,1,-5
C[C@@H](NS(=O)(=O)c1c(F)cccc1F)c1ccccc1,.,.,.,.,1,.
CC1CCCC(C)N1C(=O)c1ccccc1 (stereo not given),.,.,.,.,1,.
CC(C)n1nnnc1C1c2ccccc2C(=O)N1Cc1cccnc1 (stereo not given),.,.,.,.,-1,-2
CN(C)c1ccc(C2N3CC4(C)CN2CC(C)(C3)C4O)cc1 (stereo not given),-6,1,0,2,5.5*,-10
Cc1ccc(Cc2c(-c3cccc(Br)c3)nc3cc(C)c(Br)c(C)n23)cc1,.,.,.,.,0,-6
COc1ccc(NC(=O)CC2C(=O)N(c3ccc(F)cc3)C(=S)N2NC(=O)c2ccc(Cl)cc2)cc1 (stereo not given),12*,-2,0,6,0,-13
CCOC(=O)c1cc(CNC(=O)c2c(C)oc3c2CCCC3)c(C)o1,11*,-6,1,-3,1,-11
COc1ccccc1-c1cc(C(F)(F)F)n2ncc(S(=O)(=O)c3ccccc3)c2n1,4,-6,1,24,9.4*,-11
CN(C)c1ccc(/C=C(\NC(=O)c2ccccc2)C(=O)NCc2ccncc2)cc1,7,2,0,0,4.7*,-4
C[C@@H]1CN([C@@H](C)CO)C(=O)CCCn2nncc2CO[C@H]1CN(C)CC1CC1,.,.,.,.,0,.
CCNC(=O)O[C@@H]1C=C[C@@H](C#Cc2ccc(C(C)(C)C)cc2)O[C@@H]1COC(C)=O,.,.,.,.,0,.
Cc1ccc2nc(NC(=O)CSCc3ccccc3)sc2c1,10*,-29,5,-4,0,-10
Cc1c(C(=O)NCc2ccc3c(c2)OCCO3)sc(=O)n1Cc1ccccc1F,.,.,.,.,-2,1
COCc1cc(Sc2cccc(Cl)c2Cl)nc(-c2ccccc2)n1,-4,-5,1,-3,-1,23*
